Drawing on PubChem BioAssay (Tox21), this text covers Potency and activity change for 40 molecules.

Inconclusive results are not listed. A call without a number means that no potency is given here. Unmarked numbers belong to inactive results. Activity calls are given as the source filed them. Calls follow the shape of the dose curve; as a rule, active = well fitted activation curve with a large enough effect in the repeat runs; inconclusive = weak or mixed curves; inactive = flat fitted curve, though single readings scatter.
Potency is read from the fitted curve at half-maximal effect.

The experiment can be described thus: A CellTox Green Cytotoxicity Assay to monitor cytotoxicity in HEK293 cells - 16 hour (AID 1224888). Also: nearly all actives have a fitted effect of over 35% in size. The following applies: CellTox Green fluorescence; series mostly up to 76.8 µM. From the text: National Center for Advancing Translational Sciences [NCATS]
NIH Chemical Genomics Center [NCGC]
U.S. Environmental Protection Agency [EPA]
National Institutes of Environmental Health Sciences [NIEHS]
National Toxicology Program [NTP]
Cell-based models are critical for drug discovery. Determining the natural cytotoxic effects resulting from test compounds is an essential research activity. A CellTox Green Cytotoxicity Assay to monitor cytotoxicity in real time of continues cell culture during 40 hours of the compound treatment was used to screen Tox21 10K library compounds in Hek293 cells. CellTox Green Cytotoxicity Assay is a nonlytic, homogeneous, biofluorescent method to measure cytotoxicity in cell culture after experimental manipulation. The assay system uses a proprietary asymmetric cyanine dye that is excluded from viable cells but preferentially stains the dead cell's DNA. […] Viable cells produce no appreciable increases in fluorescence. Therefore, the fluorescence signal produced by the binding interaction with dead cell DNA is proportional to cytotoxicity.
The mixture of Hek293 cell suspension and reagents were dispensed at 600cells/6 ul/well in 1536-well tissue culture treated black solid bottom plates using a Multidrop dispenser. After the assay plates were incubated at a 37 C/5% CO2 incubator for 5 hours, 23 nL of compounds dissolved in DMSO, positive and negative controls was transferred to the assay plate by a pintool work station. The plates were incubated at 37 C for 40 hours. The fluorescence intensity were measured at 0h, 8h, 16h, 24h, 32h and 40h time points using ViewLux plate reader during compound treatment.
In the case of `O=C(O)C(O)[C@H](O)[C@@H](O)[C@H](O)[C@H](O)CO` (stereo not given in full), the Potency result is “inactive”. On to `Oc1cc(O)c2c(c1)O[C@H](c1ccc(O)c(O)c1)[C@H](O)C2`, for which the Potency entry is “inactive”. Same read-out and setting: for `CC(C)=CC(=O)O` the value was “inactive”; for `COc1ccc2cc(C=O)ccc2c1`, “inactive”. Still for that read-out and setting: for `O=S(=O)(O)c1ccccc1O` the value was “inactive”. Still for that read-out and setting: for `NC(N)=NS(=O)(=O)c1ccc(N)cc1` the value was “inactive”; for `CC(C)(O)C(=O)c1ccc(OCCO)cc1`, “inactive”; for `CC(C=O)Cc1ccc(C(C)C)cc1` (stereo not given), “inactive”. For the molecule `Cc1ccc(Nc2ccc(O)c3c2C(=O)c2ccccc2C3=O)cc1`, the Potency result is “inactive”. Consider `C=C(C)C(=O)NCCC[N+](C)(C)C`, for which the Potency entry was “inactive”. Still for that read-out and setting: for `CCN(CC)C(=O)c1ccc(O)c(OC)c1` the value was “inactive”; for `CCCCCC[C@@H](CCC)C(=O)O`, “inactive”; for `CCCCC1CCCCC(=O)O1` (stereo not given), “inactive”. The same measure, in the same setting: to `CCCCCCCCCCCCCCCCCC(=O)OCCCCCCCCCCCCCC(C)C` belongs “inactive”. Regarding `NC(=O)c1c(Cl)cccc1Cl`, the Potency result is “inactive”. For `CC/C=C\CCCCO`, the Potency entry was “inactive”.

Consider `Nc1[nH]c(=O)ncc1F`, for which the Potency entry is “inactive”. On to `CC(C)(O)c1ccccc1`, for which the Potency result was “inactive”. For `C=C(C)C1CC=C(C)C(O)C1` (stereo not given), the Potency result is “inactive”. As to `C=CCOc1nc(OCC=C)nc(OCC=C)n1`, the Potency entry was “inactive”.

For the molecule `Cc1c(F)cc2c(=O)c(C(=O)O)cn3c2c1CCC3C` (stereo not given), the Potency result was “inactive”. Take `CCCCc1ccc(N)cc1`: the Potency result was “inactive”. For the molecule `CN(C)C(=O)Nc1ccccc1`, the Potency entry was “inactive”.

As for `NC(CS)C(=O)O` (stereo not given), the Potency result is “inactive”. For `NCCNC(=O)c1ccc(Cl)cn1`, the Potency entry is “inactive”. As to `COC[C@H](c1ccc(C(F)(F)F)cc1)N1CCN(C2(C)CCN(C(=O)c3c(C)ncnc3C)CC2)C[C@H]1C`, the Potency result is “inactive”. For the molecule `CN(C)N=Nc1ccccc1`, the Potency result is “inactive”. `CSc1ccc(C=O)cc1`: the Potency entry is “inactive”. As for `O=C(O)c1cccc(C(=O)O)n1`, the Potency result was “inactive”.

`CC(C)(C)C(=O)/C=C/c1ccc(Cl)cc1`: the Potency result was “inactive”. For `Nc1ccn(C2CO[C@H](CO)O2)c(=O)n1` (stereo not given in full), the Potency was 19 µM (active). Consider `CN1[C@@H]2CC[C@H]1CC(NC(=O)n1c(=O)[nH]c3ccccc31)C2` (stereo not given in full), for which the Potency entry was “inactive”. Consider `CCCCc1ccc2cccc(S(=O)(=O)O)c2c1`, for which the Potency result is “inactive”.

Take `CC1(C)OC(=O)Nc2ccc(Br)cc21`: the Potency entry is “inactive”.

For `CC(=O)CCc1ccc(O)cc1`, the Potency entry was “inactive”. Consider `CCC(C(=O)NC(N)=O)c1ccccc1` (stereo not given), for which the Potency entry was “inactive”. With `C=CCSCC1Nc2cc(Cl)c(S(N)(=O)=O)cc2S(=O)(=O)N1` (stereo not given), the Potency result is “inactive”. With `C#CC(C)(O)CC(C)C` (stereo not given), the Potency entry is “inactive”. As for `NS(=O)(=O)c1cc2c(cc1Cl)NC(CSCc1ccccc1)=NS2(=O)=O`, the Potency entry was “inactive”. Regarding `FC(F)(F)C(F)(F)C(F)(F)C(F)(F)C(F)(F)C(F)(F)C(F)(F)C(F)(F)C(F)(F)C(F)(F)F`, the activity change is -9% [at 6.97 µM, hits give high values].
